Source: paper PMC5540273 (PLoS ONE, 2017)

Tests used:
Conditions in all cases: concentration: 1 μM, replicates: in singlicate; n = 1
GRK3 = tested on: T1, GRK3
T1 construct: gene ADRBK2

GRK4 = tested on: GRK4
GRK7 = tested on: GRK7
GSK3A = tested on: GSK3A
GSK3B = tested on: GSK3B
HASPIN = tested on: T2, HASPIN
T2 construct: gene GSG2

HCK = tested on: HCK
HIPK1 = tested on: HIPK1
HIPK2 = tested on: HIPK2
HIPK3 = tested on: HIPK3
HIPK4 = tested on: HIPK4
HPK1 = tested on: HPK1
HUNK = tested on: HUNK
ICK = tested on: ICK
IGF1R = tested on: IGF1R
IKK-alpha = tested on: T3, IKK-alpha
T3 construct: gene CHUK

IKK-beta = tested on: T4, IKK-beta
T4 construct: gene IKBKB

IKK-epsilon = tested on: T5, IKK-epsilon
T5 construct: gene IKBKE

INSRR = tested on: INSRR
INSR = tested on: INSR
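Note: KINOMEscan kinase panel screen.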

CC[C@@H]1CO[C@H](C(=O)Nc2ccccc2)CN1c1cc(-c2ccc3c(N)n[nH]c3c2)nc(NC)n1 [GSK2376236]
%Inh (GRK3): 0%
%Inh (GRK4): 0%
%Inh (GRK7): 0%
%Inh (GSK3A): 12%
%Inh (GSK3B): 17%
%Inh (HASPIN): 0%
%Inh (HCK): 0%
%Inh (HIPK1): 9%
%Inh (HIPK2): 0%
%Inh (HIPK3): 4%
%Inh (HIPK4): 0%
%Inh (HPK1): 15%
%Inh (HUNK): 0%
%Inh (ICK): 0%
%Inh (IGF1R): 0%
%Inh (IKK-alpha): 0%
%Inh (IKK-beta): 1%
%Inh (IKK-epsilon): 6%
%Inh (INSRR): 0%
%Inh (INSR): 10%

CC(C)c1ccc(O)cc1Nc1ccnc2ccc(C(F)(F)F)cc12 [GW482059]
%Inh (GRK3): 0%
%Inh (GRK4): 21%
%Inh (GRK7): 0%
%Inh (GSK3A): 19%
%Inh (GSK3B): 0%
%Inh (HASPIN): 3%
%Inh (HCK): 10%
%Inh (HIPK1): 0%
%Inh (HIPK2): 31%
%Inh (HIPK3): 0%
%Inh (HIPK4): 10%
%Inh (HPK1): 23%
%Inh (HUNK): 0%
%Inh (ICK): 0%
%Inh (IGF1R): 3%
%Inh (IKK-alpha): 0%
%Inh (IKK-beta): 0%
%Inh (IKK-epsilon): 0%
%Inh (INSRR): 7%
%Inh (INSR): 0%

COC(=O)C(Cc1ccccc1)NC(=O)NC1CCN(c2ccnc(Nc3ccc(F)cc3)n2)C1 (stereo not drawn) [GSK1379714]
%Inh (GRK3): 58%
%Inh (GRK4): 1%
%Inh (GRK7): 0%
%Inh (GSK3A): 13%
%Inh (GSK3B): 6%
%Inh (HASPIN): 24%
%Inh (HCK): 4%
%Inh (HIPK1): 0%
%Inh (HIPK2): 0%
%Inh (HIPK3): 0%
%Inh (HIPK4): 0%
%Inh (HPK1): 51%
%Inh (HUNK): 0%
%Inh (ICK): 0%
%Inh (IGF1R): 8%
%Inh (IKK-alpha): 0%
%Inh (IKK-beta): 0%
%Inh (IKK-epsilon): 34%
%Inh (INSRR): 0%
%Inh (INSR): 1%

CNc1nc(-c2ccc3c(N)n[nH]c3c2)cc(N2C[C@@H](C(=O)NC3CCCCC3)OC[C@H]2C)n1 [GSK2375584]
%Inh (GRK3): 37%
%Inh (GRK4): 4%
%Inh (GRK7): 0%
%Inh (GSK3A): 10%
%Inh (GSK3B): 14%
%Inh (HASPIN): 30%
%Inh (HCK): 0%
%Inh (HIPK1): 24%
%Inh (HIPK2): 0%
%Inh (HIPK3): 2%
%Inh (HIPK4): 0%
%Inh (HPK1): 14%
%Inh (HUNK): 21%
%Inh (ICK): 12%
%Inh (IGF1R): 8%
%Inh (IKK-alpha): 0%
%Inh (IKK-beta): 0%
%Inh (IKK-epsilon): 30%
%Inh (INSRR): 0%
%Inh (INSR): 6%

CCn1c(-c2ccccc2)nc2cnccc21 [SB-733416]
%Inh (GRK3): 70%
%Inh (GRK4): 29%
%Inh (GRK7): 0%
%Inh (GSK3A): 0%
%Inh (GSK3B): 25%
%Inh (HASPIN): 0%
%Inh (HCK): 17%
%Inh (HIPK1): 0%
%Inh (HIPK2): 0%
%Inh (HIPK3): 10%
%Inh (HIPK4): 0%
%Inh (HPK1): 48%
%Inh (HUNK): 0%
%Inh (ICK): 46%
%Inh (IGF1R): 7%
%Inh (IKK-alpha): 37%
%Inh (IKK-beta): 43%
%Inh (IKK-epsilon): 19%
%Inh (INSRR): 2%
%Inh (INSR): 4%

COC(=O)c1cccc(NC(=O)NC2CCN(c3ccnc(Nc4ccc(F)cc4)n3)C2)c1 (stereo not drawn) [GSK1379725]
%Inh (GRK3): 38%
%Inh (GRK4): 0%
%Inh (GRK7): 0%
%Inh (GSK3A): 0%
%Inh (GSK3B): 0%
%Inh (HASPIN): 0%
%Inh (HCK): 0%
%Inh (HIPK1): 0%
%Inh (HIPK2): 0%
%Inh (HIPK3): 0%
%Inh (HIPK4): 0%
%Inh (HPK1): 51%
%Inh (HUNK): 0%
%Inh (ICK): 17%
%Inh (IGF1R): 0%
%Inh (IKK-alpha): 0%
%Inh (IKK-beta): 5%
%Inh (IKK-epsilon): 0%
%Inh (INSRR): 0%
%Inh (INSR): 0%

CCn1c(-c2c(N)noc2C)nc2cnccc21 [SB-737856]
%Inh (GRK3): 42%
%Inh (GRK4): 6%
%Inh (GRK7): 0%
%Inh (GSK3A): 0%
%Inh (GSK3B): 2%
%Inh (HASPIN): 0%
%Inh (HCK): 0%
%Inh (HIPK1): 0%
%Inh (HIPK2): 0%
%Inh (HIPK3): 0%
%Inh (HIPK4): 0%
%Inh (HPK1): 41%
%Inh (HUNK): 0%
%Inh (ICK): 4%
%Inh (IGF1R): 0%
%Inh (IKK-alpha): 7%
%Inh (IKK-beta): 0%
%Inh (IKK-epsilon): 0%
%Inh (INSRR): 0%
%Inh (INSR): 0%

COc1ccc(CSc2nnc(-c3ccc4nccn4c3)o2)cc1C(F)(F)F
%Inh (GRK3): 37%
%Inh (GRK4): 0%
%Inh (GRK7): 15%
%Inh (GSK3A): 93.8%
%Inh (GSK3B): 93.8%
%Inh (HASPIN): 32%
%Inh (HCK): 0%
%Inh (HIPK1): 31%
%Inh (HIPK2): 20%
%Inh (HIPK3): 5%
%Inh (HIPK4): 6%
%Inh (HPK1): 0%
%Inh (HUNK): 0%
%Inh (ICK): 0%
%Inh (IGF1R): 0%
%Inh (IKK-alpha): 10%
%Inh (IKK-beta): 7%
%Inh (IKK-epsilon): 11%
%Inh (INSRR): 8%
%Inh (INSR): 5%

Nc1ncnc2occ(-c3ccc4c(c3)CCN4C(=O)Cc3cc(F)ccc3F)c12 [GSK2645446]
%Inh (GRK3): 0%
%Inh (GRK4): 0%
%Inh (GRK7): 0%
%Inh (GSK3A): 0%
%Inh (GSK3B): 2%
%Inh (HASPIN): 0%
%Inh (HCK): 0%
%Inh (HIPK1): 0%
%Inh (HIPK2): 0%
%Inh (HIPK3): 0%
%Inh (HIPK4): 0%
%Inh (HPK1): 31%
%Inh (HUNK): 0%
%Inh (ICK): 0%
%Inh (IGF1R): 0%
%Inh (IKK-alpha): 0%
%Inh (IKK-beta): 0%
%Inh (IKK-epsilon): 41%
%Inh (INSRR): 0%
%Inh (INSR): 0%

c1ccc(-c2ccnc3[nH]ccc23)cc1 [SB-693578]
%Inh (GRK3): 56%
%Inh (GRK4): 3%
%Inh (GRK7): 0%
%Inh (GSK3A): 22%
%Inh (GSK3B): 13%
%Inh (HASPIN): 60%
%Inh (HCK): 0%
%Inh (HIPK1): 4%
%Inh (HIPK2): 0%
%Inh (HIPK3): 34%
%Inh (HIPK4): 0%
%Inh (HPK1): 48%
%Inh (HUNK): 2%
%Inh (ICK): 13%
%Inh (IGF1R): 14%
%Inh (IKK-alpha): 47%
%Inh (IKK-beta): 64%
%Inh (IKK-epsilon): 0%
%Inh (INSRR): 0%
%Inh (INSR): 5%

Cc1cnc(N)c(/C=C/c2cncc(C(=O)NCCc3ccc(Cl)cc3Cl)c2)c1.Cl [GSK190937]
%Inh (GRK3): 6%
%Inh (GRK4): 0%
%Inh (GRK7): 0%
%Inh (GSK3A): 5%
%Inh (GSK3B): 0%
%Inh (HASPIN): 29%
%Inh (HCK): 0%
%Inh (HIPK1): 0%
%Inh (HIPK2): 0%
%Inh (HIPK3): 26%
%Inh (HIPK4): 17%
%Inh (HPK1): 45%
%Inh (HUNK): 10%
%Inh (ICK): 0%
%Inh (IGF1R): 8%
%Inh (IKK-alpha): 19%
%Inh (IKK-beta): 46%
%Inh (IKK-epsilon): 29%
%Inh (INSRR): 0%
%Inh (INSR): 31%

Nc1nccc(-c2c(-c3ccc(F)cc3)ncn2C2CCN(Cc3ccccc3)CC2)n1 [SB-219980]
%Inh (GRK3): 6%
%Inh (GRK4): 0%
%Inh (GRK7): 6%
%Inh (GSK3A): 16%
%Inh (GSK3B): 11%
%Inh (HASPIN): 0%
%Inh (HCK): 9%
%Inh (HIPK1): 0%
%Inh (HIPK2): 0%
%Inh (HIPK3): 0%
%Inh (HIPK4): 0%
%Inh (HPK1): 11%
%Inh (HUNK): 37%
%Inh (ICK): 1%
%Inh (IGF1R): 0%
%Inh (IKK-alpha): 0%
%Inh (IKK-beta): 0%
%Inh (IKK-epsilon): 5%
%Inh (INSRR): 1%
%Inh (INSR): 0%
